Several values for one entry are separate records, joined by “and”; a condition that tells them apart may be missing. Equal values may be shown once. Records with an inconclusive call do not appear. Where a structure was tested more than once in an assay, its records may differ in their call. Values without a mark were called inactive. Activity calls are given as the source filed them. The call rests on the fitted dose curve; in most records, active means well fitted inhibition curve with a large enough effect; inconclusive means small, poorly fitted or top-dose-only effect; inactive means flat fitted curve, though single readings scatter.

One test has as its system CRL-7250. The experiment in a line: Cytotoxic Profiling of Annotated Libraries Using Quantitative High-Throughput Screening (AID 1296008). On max response: on the % scale 0 is the no-effect control and ±100 the full control effect. The note with it: Five cell lines viability, CellTiter-Glo ATP luminescence, 48-72 h; max response: hits give low values. Summed up: (§1)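 Cells exposed to compounds for 48 or 72 hr at 37 degrees Celsius. Viability read as ATP-coupled luminescence with CellTiter-Glo after 10 min at room temperature.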
Background: Cellular ATP, detected with luciferase, serves as a proxy for viable cell number.

The subject of the next test is HEK293. The description is as above. The conditions noted are these: Five cell lines viability, CellTiter-Glo ATP luminescence, 48-72 h; max response: hits give low values. Summed up:
as §1

The next test concerns KB-3-1. The test is described as above. The note with it: Five cell lines viability, CellTiter-Glo ATP luminescence, 48-72 h; max response: hits give low values. The procedure, abridged:
as §1

Another test has as its system HaCat. Described as above. The note with it: Five cell lines viability, CellTiter-Glo ATP luminescence, 48-72 h; max response: hits give low values. The procedure, abridged: as §1
A further test concerns GB4. The experiment in a line: qHTS profiling for inhibitors of Plasmodium falciparum proliferation (AID 504749). The conditions noted are these: P. falciparum in erythrocytes, SYBR Green DNA, 72 h; series mostly up to 28.7 µM. Summed up:
(§2)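 SYBR Green fluorescence (ex 485 nm, em 535 nm) reports parasite DNA after 72 h compound exposure of infected red cells at 0.3% parasitemia, 2.5% hematocrit; signal normalized to 0.29 uM artemisinin and vehicle wells.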

Another test relates to HB3. The description is as above. The note with it: P. falciparum in erythrocytes, SYBR Green DNA, 72 h; series mostly up to 28.7 µM. The procedure, abridged: as §2
A further test relates to ICS. Described as above. The note with it: P. falciparum in erythrocytes, SYBR Green DNA, 72 h; series mostly up to 28.7 µM. The procedure, abridged: as §2
A further test has as its system JCK. The description is as above. The note with it: P. falciparum in erythrocytes, SYBR Green DNA, 72 h; series mostly up to 28.7 µM. Summed up:
as §2

The next test has as its system N140. Described as above. The note with it: P. falciparum in erythrocytes, SYBR Green DNA, 72 h; series mostly up to 28.7 µM. The procedure, abridged: as §2
A further test relates to P93_24. Described as above. The note with it: P. falciparum in erythrocytes, SYBR Green DNA, 72 h; series mostly up to 28.7 µM. The procedure, abridged: as §2
The subject of a further test is P94_40. The test is described as above. The note with it: P. falciparum in erythrocytes, SYBR Green DNA, 72 h; series mostly up to 28.7 µM. Summed up: as §2
The next test concerns PAD. The test is described as above. The note with it: P. falciparum in erythrocytes, SYBR Green DNA, 72 h; series mostly up to 28.7 µM. Summed up: as §2
For the next test, the system named is PC15. Described as above. The note with it: P. falciparum in erythrocytes, SYBR Green DNA, 72 h; series mostly up to 28.7 µM. The procedure, abridged: as §2
A further test has as its system PC26. The test is described as above. The conditions noted are these: P. falciparum in erythrocytes, SYBR Green DNA, 72 h; series mostly up to 28.7 µM. Summed up: as §2
A further test deals with PC49. The description is as above. The conditions noted are these: P. falciparum in erythrocytes, SYBR Green DNA, 72 h; series mostly up to 28.7 µM. Summed up:
as §2

The subject of a further test is SC27B. The description is as above. The note with it: P. falciparum in erythrocytes, SYBR Green DNA, 72 h; series mostly up to 28.7 µM. Summed up:
as §2

The test system of the next test is TAB109. The test is described as above. The note with it: P. falciparum in erythrocytes, SYBR Green DNA, 72 h; series mostly up to 28.7 µM. The procedure, abridged: as §2
For another test, the system named is TAB113. The test is described as above. The conditions noted are these: P. falciparum in erythrocytes, SYBR Green DNA, 72 h; series mostly up to 28.7 µM. Summed up: as §2
The subject of the next test is TAB165. Described as above. The note with it: P. falciparum in erythrocytes, SYBR Green DNA, 72 h; series mostly up to 28.7 µM. Summed up:
as §2

The subject of a further test is W2. The test is described as above. The conditions noted are these: P. falciparum in erythrocytes, SYBR Green DNA, 72 h; series mostly up to 28.7 µM. The procedure, abridged:
as §2
Further: nearly all actives have a fitted effect of over 60% in size.
Potency means the concentration at half of the fitted maximal effect.

Regarding `CC(O)=C(C#N)C(=O)Nc1cc(Br)ccc1Br`, the results for the max response in the test with CRL-7250 and in the test on HEK293 were 1.28% and -1.81%, respectively. Further, the result in the test on KB-3-1 was inactive.

Consider `CC1(C)CC/C(=C/c2ccc(Cl)cc2)C1(O)Cn1cncn1` (stereo not given), for which the max response with CRL-7250 was -5.73%; in the test on KB-3-1, -19.8%.

For the molecule `O=C(O)COc1nc(Cl)c(Cl)cc1Cl`, the results for the max response with CRL-7250, with HEK293 and in the test with KB-3-1 were -6.6%, -3.5% and -16.3%, respectively.

Consider `O=C(Nc1ccncc1)C(=O)c1cn(Cc2ccc(Cl)cc2)c2ccccc12`, for which the values for the Potency in the test on CRL-7250, in the test on HEK293 and in the test with KB-3-1 were 0.296 µM (active), 0.0372 µM (active) and 0.0469 µM (active), respectively.

Take `CC(C)(C)NC[C@H](O)c1ccc(O)cc1Cl`: the results for the max response in the test with CRL-7250, with HEK293 and in the test on KB-3-1 were -2.25%, -9.08% and 9.37%, respectively.

As to `CC(C)Oc1cccc(NC(=O)c2ccccc2C(F)(F)F)c1`, in the test with CRL-7250, the Potency is 54.5 µM (active). Besides, in the test on KB-3-1, the max response is -12.9%.

As for `C[C@@H]1CC[C@@]2(OC1)O[C@H]1C[C@H]3[C@@H]4CC=C5C[C@@H](O[C@@H]6O[C@H](CO)[C@@H](O[C@@H]7O[C@@H](C)[C@H](O)[C@@H](O)[C@@H]7O)[C@H](O)[C@@H]6O[C@@H]6O[C@@H](C)[C@H](O)[C@@H](O)[C@@H]6O)CC[C@]5(C)[C@@H]4CC[C@]3(C)[C@@H]1[C@H]2C`, the values for the Potency with CRL-7250, in the test on HEK293 and in the test on KB-3-1 were 9.35 µM (active), 3.72 µM (active) and 8.33 µM (active), respectively.

Regarding `CC(C)(C)C(O)C(Oc1ccc(Cl)cc1)n1cncn1` (stereo not given), the result in the test with CRL-7250 was inactive. For the same molecule, the max response was 0.929% with HaCat and -16.3% in the test on KB-3-1.

Take `C=C1C[C@H]2[C@H]3CCC(=O)[C@@]3(C)CC[C@@H]2[C@@]2(C)C=CC(=O)C=C12`: the max response was -22.6% in the test on CRL-7250 and 8.58% in the test on KB-3-1. The molecule was classed as inactive in the test on HaCat.

As for `COCCOCCO`, the max response with CRL-7250 was -4.64%; in the test on HEK293, -2.65%; in the test with KB-3-1, -8.22%.

As to `Nc1ccc(Cl)cc1N`, the max response in the test with CRL-7250 is -5.38%; in the test with HaCat it was -38.9%; in the test on KB-3-1, -2.75%.

Consider `C/C=C(/C)C(=O)O[C@H]1C(C)=C2[C@H]([C@@H]1OC(=O)CCCCCCC)[C@@](C)(OC(C)=O)C[C@H](OC(=O)CCC)[C@@]1(O)[C@H]2OC(=O)[C@@]1(C)O`, for which the Potency in the test on CRL-7250 is 0.0411 µM (active); with HEK293, 0.0291 µM (active); with KB-3-1 it was 0.0461 µM (active).

Regarding `C[C@](O)(COc1ccc(C#N)cc1)C(=O)Nc1ccc(C#N)c(C(F)(F)F)c1`, the max response in the test on CRL-7250 was -6.61%; in the test with KB-3-1, -23.6%. For the same molecule, in the test with HaCat, the molecule was called inactive.

For the molecule `CC(=O)[O][Hg][c]1ccccc1`, the Potency is 4.26 µM (active) in the test on GB4; 6.31 µM (active) with HB3; 3.55 µM (active) in the test with ICS; 3.98 µM (active) in the test on JCK; 3.55 µM (active) in the test with N140; 5.01 µM (active) in the test with P93_24. For the same molecule, the Potency with P94_40 was 3.55 µM (active); in the test on PAD, 6.31 µM (active); with PC15 it was 3.55 µM (active); in the test on PC26, 6.75 µM (active); in the test with PC49, 2 µM (active); with SC27B, 4.47 µM (active). Besides, the Potency was 4.47 µM (active) in the test with TAB109; 7.08 µM (active) with TAB113; 4.47 µM (active) with TAB165; 4.78 µM (active) in the test on W2; 4.22 µM (active) in the test on CRL-7250; 0.376 µM (active) with HEK293. Besides, in the test with KB-3-1, the Potency is 1.64 µM (active).

On to `COc1ccc(N(C(=O)Oc2c(C)cccc2C)c2ccnc(Nc3ccc(N4CCN(C)CC4)cc3)n2)c(OC)c1`, for which the max response with CRL-7250 was -8.13% and -61.8%; in the test on HEK293, 1.61% and -25.7%; with KB-3-1 it was -15.9%. Also, the Potency in the test on KB-3-1 is 16.4 µM (active).

The record behind these values is PubChem BioAssay (NCATS).
